PubChem BioAssay
Calls of active or inactive are those of the source.

What was measured:
[1] = system: Plasmodium falciparum Sir2 (PF13_0152, Sir2A); assay: Plasmodium falciparum Sir2A binding compounds – biochemical, small-molecule microarray, 635 nm fluorescence, primary screen (AID 1098); conditions: fluorescence 635 nm, higher = more signal;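 also: score merges spot fluorescence intensity with its signal-to-noise ratio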
[2] = probe aDKK1 binding to arrayed compounds – biochemical, biotinylated probe, 635/667 nm fluorescence, primary screen (AID 1099); conditions: small-molecule microarray, higher = more signal;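 also: score merges 667nm spot fluorescence with signal to noise across triplicate slides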
[3] = probe aCHRDL2 binding to arrayed compounds – biochemical, biotinylated probe, 635/667 nm fluorescence, primary screen (AID 1100); conditions: small-molecule microarray, higher = more signal
[4] = change in splice reporter luminescence, either direction, cell-based, HEK293, spliceosome inhibition project, primary screen (AID 1101); conditions: HEK293 splicing luciferase reporter, 24 h, higher = more signal, called active from +8 up or from −8 down;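 also: HEK293 cells carrying a splicing-competent luciferase reporter gene; test concentration not given here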
[5] = target: Fibroblast growth factor 10 (Homo sapiens) (UniProt O15520); assay: compounds binding fibroblast growth factor 10 – biochemical, small-molecule microarray, 635 nm fluorescence, primary screen (AID 1102); conditions: FGF10 binding, fluorescence 635 nm, higher = more signal
Chain of Fibroblast growth factor 10 (Homo sapiens) (O15520 whole entry, looked up): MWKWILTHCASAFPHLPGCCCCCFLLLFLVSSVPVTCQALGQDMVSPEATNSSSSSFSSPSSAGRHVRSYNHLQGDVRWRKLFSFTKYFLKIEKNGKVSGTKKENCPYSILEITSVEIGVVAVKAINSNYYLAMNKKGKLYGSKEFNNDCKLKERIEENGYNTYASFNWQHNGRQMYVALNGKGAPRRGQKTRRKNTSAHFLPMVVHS

[6] = system: glycogen synthase kinase-3 (GSK3A per assay name; protocol says GSK3B); assay: compounds binding glycogen synthase kinase-3 – biochemical, small-molecule microarray, 635 nm fluorescence, GSK3A, primary screen (AID 1103); conditions: fluorescence 635 nm, higher = more signal; also: the record names both GSK3A and GSK3B
[7] = target: Epidermal growth factor receptor (Homo sapiens) (UniProt P00533); assay: compounds binding epidermal growth factor receptor – biochemical, small-molecule microarray, 635 nm fluorescence, primary screen (AID 1104); conditions: EGFR binding, higher = more signal;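 also: score merges 667 nm emission intensity with spot signal to noise over triplicate slides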
Chain of Epidermal growth factor receptor (Homo sapiens) (P00533 whole entry, looked up): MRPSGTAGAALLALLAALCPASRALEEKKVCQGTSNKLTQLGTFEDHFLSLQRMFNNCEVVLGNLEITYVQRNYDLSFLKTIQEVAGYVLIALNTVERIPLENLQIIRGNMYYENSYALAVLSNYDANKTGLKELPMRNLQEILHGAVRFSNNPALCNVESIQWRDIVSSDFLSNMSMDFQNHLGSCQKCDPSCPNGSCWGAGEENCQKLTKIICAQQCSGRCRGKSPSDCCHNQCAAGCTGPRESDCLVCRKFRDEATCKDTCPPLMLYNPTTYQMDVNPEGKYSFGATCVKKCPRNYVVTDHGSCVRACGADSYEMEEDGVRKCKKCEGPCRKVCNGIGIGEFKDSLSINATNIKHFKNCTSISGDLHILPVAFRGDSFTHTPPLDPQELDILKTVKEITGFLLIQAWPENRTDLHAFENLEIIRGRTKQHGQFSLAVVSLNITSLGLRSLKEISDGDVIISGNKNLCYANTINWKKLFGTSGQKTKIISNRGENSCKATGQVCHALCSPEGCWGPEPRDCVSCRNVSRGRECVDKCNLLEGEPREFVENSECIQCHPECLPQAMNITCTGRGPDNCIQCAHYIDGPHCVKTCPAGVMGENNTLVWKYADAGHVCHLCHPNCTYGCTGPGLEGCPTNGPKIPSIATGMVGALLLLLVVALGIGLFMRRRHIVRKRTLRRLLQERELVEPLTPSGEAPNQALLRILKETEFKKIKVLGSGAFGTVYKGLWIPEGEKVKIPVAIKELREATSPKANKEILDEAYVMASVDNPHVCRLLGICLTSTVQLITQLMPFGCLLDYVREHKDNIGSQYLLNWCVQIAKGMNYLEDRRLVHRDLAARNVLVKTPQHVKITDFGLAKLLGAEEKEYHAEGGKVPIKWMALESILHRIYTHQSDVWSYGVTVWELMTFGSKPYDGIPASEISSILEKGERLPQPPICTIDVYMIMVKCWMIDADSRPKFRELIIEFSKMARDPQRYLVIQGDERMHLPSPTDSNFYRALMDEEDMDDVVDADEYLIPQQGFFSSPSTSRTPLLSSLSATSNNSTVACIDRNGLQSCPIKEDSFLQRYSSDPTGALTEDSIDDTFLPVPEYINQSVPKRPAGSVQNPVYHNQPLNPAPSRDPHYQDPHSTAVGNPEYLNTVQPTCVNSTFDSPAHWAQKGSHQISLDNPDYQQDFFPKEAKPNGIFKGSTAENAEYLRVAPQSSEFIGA

[8] = target: Follistatin-related protein 3 (Homo sapiens) (UniProt O95633); assay: compounds binding follistatin-related protein 3 – biochemical, small-molecule microarray, 635 nm fluorescence, primary screen (AID 1105); conditions: FSTL3 binding, higher = more signal;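 also: score merges emission near 667 nm and signal to noise per printed spot across three slides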
Chain of Follistatin-related protein 3 (Homo sapiens) (O95633 whole entry, looked up): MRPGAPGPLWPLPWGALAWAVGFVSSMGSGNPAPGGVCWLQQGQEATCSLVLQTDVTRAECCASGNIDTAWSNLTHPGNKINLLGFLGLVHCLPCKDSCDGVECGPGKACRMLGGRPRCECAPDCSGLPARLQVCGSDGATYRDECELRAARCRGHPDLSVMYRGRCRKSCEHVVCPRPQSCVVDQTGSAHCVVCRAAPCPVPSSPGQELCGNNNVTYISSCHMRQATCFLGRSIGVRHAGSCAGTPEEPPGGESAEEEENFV

[9] = target: Dickkopf-related protein 1 (Homo sapiens) (UniProt O94907); assay: small molecules binding DKK1 protein – biochemical, small-molecule microarray, 635 nm fluorescence scan, primary screen (AID 1106); conditions: higher = more signal;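 also: score merges emission near 667 nm with signal to noise over three replicate slides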
Chain of Dickkopf-related protein 1 (Homo sapiens) (O94907 whole entry, looked up): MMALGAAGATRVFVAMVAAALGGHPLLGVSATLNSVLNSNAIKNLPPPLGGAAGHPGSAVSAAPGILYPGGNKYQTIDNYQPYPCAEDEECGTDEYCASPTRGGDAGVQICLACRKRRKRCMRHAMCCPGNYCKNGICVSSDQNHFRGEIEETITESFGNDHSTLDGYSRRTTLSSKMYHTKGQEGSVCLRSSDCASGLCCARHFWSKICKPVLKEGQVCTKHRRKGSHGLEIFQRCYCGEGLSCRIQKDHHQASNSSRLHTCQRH

[10] = system: Inhibin beta A chain (activin A); assay: small molecules binding activin A – biochemical, small-molecule microarray, 635 nm fluorescence scan, primary screen (AID 1107); conditions: INHBA, higher = more signal;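 also: mouse activin A protein probed at 4.33 µg/mL on printed slides; score merges bound-protein fluorescence near 667 nm with spot signal-to-noise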
[11] = system: Human papillomavirus type 1a protein E7 (residues 44-93); assay: small molecules binding HPV E7 44-93 – biochemical, small-molecule microarray, residues 44-93, 635 nm fluorescence, primary screen (AID 1108); conditions: fluorescence 635 nm, higher = more signal;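 also: E7 fragment applied at 1 µg/mL in TBST for 1 h at 4 C; score combines spot fluorescence with its signal to noise ratio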
[12] = hepatitis C replication reporter changes, two-sided – Huh7 cells, luciferase reporter, HCV replication inhibitor project, primary screen (AID 1109); conditions: Huh7 HCV replicon luciferase reporter, 48 h; higher = more signal;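 also: huh7 hepatoma cells harbouring a luciferase neomycin HCV replicon reporter; luciferase luminescence as measure of HCV replicon replication; test concentration not given here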
[13] = target: Left-right determination factor 2 (Homo sapiens) (UniProt O00292); assay: small molecules binding LEFTY2 protein – biochemical, small-molecule microarray, 635 nm fluorescence scan, primary screen (AID 1110); conditions: higher = more signal
Chain of Left-right determination factor 2 (Homo sapiens) (O00292 whole entry, looked up): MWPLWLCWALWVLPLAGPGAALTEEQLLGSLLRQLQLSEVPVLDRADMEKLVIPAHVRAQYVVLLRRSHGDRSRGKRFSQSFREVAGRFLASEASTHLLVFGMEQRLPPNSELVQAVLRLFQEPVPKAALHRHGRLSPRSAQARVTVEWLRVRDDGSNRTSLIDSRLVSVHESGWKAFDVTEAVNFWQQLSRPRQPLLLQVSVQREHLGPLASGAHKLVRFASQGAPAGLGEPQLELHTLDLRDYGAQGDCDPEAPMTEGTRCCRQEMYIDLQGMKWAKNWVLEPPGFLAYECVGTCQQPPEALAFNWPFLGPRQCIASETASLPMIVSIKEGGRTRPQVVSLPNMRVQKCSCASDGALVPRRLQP

[14] = target: Calmodulin-1 (Homo sapiens) (UniProt P0DP23); assay: small molecules binding calmodulin-1 with EGTA – biochemical, small-molecule microarray, Cy5-labelled CALM1, profiling panel (AID 1111); conditions: Cy5-CALM1 binding fluorescence, higher = more signal;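 also: labelled calmodulin applied in Tris saline Tween buffer holding calcium plus EGTA and DTT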
[15] = target: Calmodulin-1 (Homo sapiens) (UniProt P0DP23); assay: small molecules binding Ca-loaded calmodulin-1 – biochemical, small-molecule microarray, Cy5-labelled CALM1, plus calcium, artefact control for SMM control-protein annotation, profiling panel (AID 1112); conditions: Cy5-CALM1 binding fluorescence, higher = more signal;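 also: score merges spot fluorescence with signal to noise from triplicate slides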
[16] = probe aWnt5a binding to arrayed compounds – biochemical, biotinylated probe, 635/667 nm fluorescence, primary screen (AID 1113); conditions: small-molecule microarray, higher = more signal;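 also: score merges 667 nm fluorescence intensity with signal-to-noise per printed feature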
[17] = probe aShh binding to arrayed compounds – biochemical, biotinylated probe, 635/667 nm fluorescence, primary screen (AID 1114); conditions: small-molecule microarray, higher = more signal;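 also: probe is biotin-labelled aShh protein from a stem cell growth factor screen; measures binding of labelled protein to compounds printed on the slide; score merges feature fluorescence at 667 nm with signal-to-noise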
[18] = probe aNog binding to arrayed compounds – biochemical, biotinylated probe, 635/667 nm fluorescence, primary screen (AID 1115); conditions: small-molecule microarray, higher = more signal;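 also: probe is biotinylated aNog protein used at 0.15 µg/mL for 1 h at 4 C; z-score combines 667 nm fluorescence of each spot with its signal to noise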
[19] = target: Torsin-1A-interacting protein 1 (Homo sapiens) (UniProt Q5JTV8); assay: compound microarray binding of lysate hLAP1 – cell lysate, small-molecule microarray, COS7 lysate, 635/667 nm fluorescence, primary screen (AID 1116); conditions: 635 nm fluorescence, higher = more signal
Chain of Torsin-1A-interacting protein 1 (Homo sapiens) (Q5JTV8 whole entry, looked up): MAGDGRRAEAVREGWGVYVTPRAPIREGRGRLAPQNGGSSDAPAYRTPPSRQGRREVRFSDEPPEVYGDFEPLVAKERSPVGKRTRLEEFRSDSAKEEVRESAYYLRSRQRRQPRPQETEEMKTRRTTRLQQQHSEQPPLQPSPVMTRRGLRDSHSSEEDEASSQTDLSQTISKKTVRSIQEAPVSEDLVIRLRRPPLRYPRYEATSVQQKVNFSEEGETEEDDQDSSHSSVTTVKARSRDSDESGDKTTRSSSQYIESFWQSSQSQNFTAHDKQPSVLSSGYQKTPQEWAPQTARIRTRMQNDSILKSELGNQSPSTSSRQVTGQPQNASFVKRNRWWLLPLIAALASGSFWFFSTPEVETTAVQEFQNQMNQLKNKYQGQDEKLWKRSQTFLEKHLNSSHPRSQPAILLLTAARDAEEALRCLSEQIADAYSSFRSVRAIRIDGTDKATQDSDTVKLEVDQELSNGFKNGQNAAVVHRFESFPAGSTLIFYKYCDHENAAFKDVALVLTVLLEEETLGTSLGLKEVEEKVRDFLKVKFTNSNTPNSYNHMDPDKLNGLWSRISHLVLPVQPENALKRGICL

[20] = target: Alpha-bungarotoxin (Bungarus multicinctus) (UniProt P60615); assay: compounds binding labelled alpha-BTX control protein – biochemical, small-molecule microarray, Alexa647 label, 635/667 nm fluorescence, artefact control for SMM control protein annotation, profiling panel (AID 1117); conditions: alpha-BTX-A647 binding fluorescence, higher = more signal
Chain of Alpha-bungarotoxin (Bungarus multicinctus) (P60615 whole entry, looked up): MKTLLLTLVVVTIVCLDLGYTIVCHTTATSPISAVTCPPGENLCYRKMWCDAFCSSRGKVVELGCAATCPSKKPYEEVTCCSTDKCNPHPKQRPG

| SMILES | composite z-score [1] | composite z-score [2] | composite z-score [3] | z-score [4] | composite z-score [5] | composite z-score [6] | composite z-score [7] | composite z-score [8] | composite z-score [9] | composite z-score [10] | composite z-score [11] | z-score [12] | composite z-score [13] | composite z-score [14] | composite z-score [15] | composite z-score [16] | composite z-score [17] | composite z-score [18] | composite z-score [19] | composite z-score [20] |
| --- | --- | --- | --- | --- | --- | --- | --- | --- | --- | --- | --- | --- | --- | --- | --- | --- | --- | --- | --- | --- |
| CCOC(=O)[C@H](Cc1ccccc1)NC(=O)CCC1CC(OC(=O)NCc2cccc3ccccc23)CC2(CCCC(COC(=O)NCC(c3ccccc3)c3ccccc3)O2)O1 (stereo not given in full) | 0.812 | 0.127 | -0.464 | -1.21 (inactive) | 0.684 | 0.588 | 0.356 | 0.501 | 0.37 | 0.0413 | 0.313 | -1.46 | 0.567 | -0.328 | -0.43 | -0.096 | -0.2 | -0.187 | 0.18 | -0.0602 |
| CC(C)=CCCC(C)=CCON=C1C[C@@H](O)[C@@H](O)[C@@H]2[C@@H]3C(=O)N(c4cccc(Oc5ccccc5)c4)C(=O)[C@@H]3CC[C@@H]12 | 0.517 | 0.132 | -0.209 | -0.991 (inactive) | 0.612 | -0.112 | 0.118 | 0.574 | 0.373 | 0.399 | 1.21 | -1.36 | 0.353 | 0.33 | -0.126 | -0.13 | -0.0064 | -0.287 | 0.444 | 0.305 |
| O=C1C[C@@H](O)[C@@H](O)[C@@H]2[C@@H]3C(=O)N(C[C@@H]4CCCO4)C(=O)[C@@H]3CC[C@H]12 | 0.379 | -0.273 | -0.577 | 0.32 (inactive) | 0.508 | 0.671 | 0.531 | 0.601 | 0.542 | -0.161 | 0.265 | 0.624 | 0.903 | 0.0222 | -0.522 | -0.0478 | -0.0337 | 0.0309 | 0.224 | 0.384 |
| CCN1C(=O)[C@@H]2[C@H]3C(=CC[C@@H]2C1=O)C1(OCCCO1)[C@H]1O[C@H]1[C@H]3O | 0.416 | 0.195 | -0.0468 | -9.75 (active) | 1.39 | 1.34 | 0.286 | 1.22 | 0.739 | -0.0212 | 1.38 | -4.67 | 0.352 | 0.669 | -0.536 | 0.0293 | -0.304 | 0.194 | 1.27 | 0.857 |
| CC(C)CCN1CCc2nc(COc3ccccc3)c3c(c2C1)CO[C@@H](C)C3 | 0.605 | 0.179 | 0.844 | 0.893 (inactive) | -0.185 | -0.113 | -0.0715 | -0.204 | -0.471 | 0.71 | 0.25 | 0.911 | 0.0637 | 0.683 | 0.0677 | -0.118 | 0.0796 | 0.15 | 0.686 | 0.221 |
| Cc1ccc(S(=O)(=O)NC(CCc2ccccc2)CC(=O)C(C)(C)C)cc1 (stereo not given) | 0.491 | -0.32 | -0.459 | -0.327 (inactive) | 0.465 | 0.667 | 0.589 | 0.758 | 0.661 | -0.114 | 0.52 | -2.04 | 0.445 | -0.0921 | -0.418 | -0.125 | 0.304 | -0.0626 | -0.0055 | 0.369 |
| CC(C)(C)N1C(=O)[C@H]2[C@H]3[C@H](O)C=CC(=O)[C@@H]3CC[C@H]2C1=O | 0.294 | -0.407 | -0.428 | -0.128 (inactive) | 0.429 | 0.695 | 0.437 | 0.711 | 0.715 | -0.214 | 0.264 | 0.133 | 0.296 | 0.0361 | -0.586 | -0.13 | 0.0121 | 0.0637 | -0.288 | 0.0991 |
| C#CCCCON=C1C[C@@H](O)[C@@H](O)[C@@H]2[C@@H]3C(=O)N(CCC(=O)OCC)C(=O)[C@@H]3CC[C@H]12 | 1 | 0.286 | -0.491 | -1.79 (inactive) | 0.628 | 0.814 | 0.542 | 1.16 | 0.389 | -0.422 | 0.0844 | 0.283 | 0.387 | 1.16 | 0.221 | -0.13 | 0.172 | -0.253 | 0.544 | 0.401 |
| COc1ccc(COC(=O)NN=C2C[C@@H](O)[C@@H](O)[C@@H]3[C@@H]4C(=O)N(c5cccc(Oc6ccccc6)c5)C(=O)[C@@H]4CC[C@@H]23)cc1 | -0.0785 | 0.557 | 1.28 | -0.161 (inactive) | -0.518 | -1.2 | -0.322 | -1.07 | -0.89 | 0.247 | -0.203 | -1.98 | -0.0421 | -0.338 | 0.0996 | -0.0165 | -0.117 | -0.0641 | 0.326 | 0.487 |
| COc1ccc(COC(=O)NN=C2C[C@@H](O)[C@@H](O)[C@@H]3[C@@H]4C(=O)N(C5CCCCC5)C(=O)[C@@H]4CC[C@H]23)cc1 | -0.378 | 1.07 | 1.47 | 1.3 (inactive) | -0.485 | -0.784 | -0.575 | -0.558 | -1.45 | 0.699 | -0.605 | -2.37 | -0.877 | 0.979 | -0.0278 | -0.243 | -0.315 | 0.051 | 1.03 | 0.161 |
| COc1ccc(O[C@H]2C=C[C@@H](c3ccccc3)O[C@@H]2COC(=O)CCC(C)=NOC[C@@H](O)[C@H]2O[C@@H]3OC(C)(C)O[C@@H]3[C@H]2O)cc1 | 0.933 | -0.206 | -0.633 | 0.17 (inactive) | 0.766 | 0.87 | 0.615 | 0.847 | 0.551 | 0.437 | 1.07 | -0.0939 | 0.706 | -0.166 | -0.627 | 0.0001 | -0.291 | -0.232 | 0.419 | 0.0391 |
| CCOC(=O)[C@H](CC(C)C)NC(=O)CCC1CC(OC(=O)NCc2cccc3ccccc23)CC2(CCCC(COC(=O)NCCC(C)C)O2)O1 (stereo not given in full) | 1.49 | -0.203 | -0.196 | -2.95 (inactive) | 0.335 | -0.229 | 0.59 | 0.728 | 0.418 | 0.203 | 0.15 | 0.502 | 0.443 | 0.18 | -0.703 | -0.0529 | -0.182 | -0.32 | 0.165 | 0.503 |
